# Measurements reported in PubChem BioAssay (NCATS).
# Results filed as inconclusive are left out. A call without a number means that no potency is given here. Active and inactive are the calls of the source. Calls come from the whole dose curve; as a rule, active = well fitted inhibition curve with a large enough effect; inconclusive = small, poorly fitted or top-dose-only effect; inactive = no such curve, though single readings can be large or run the other way.
# Target: Glutaminase kidney isoform, mitochondrial (Homo sapiens) (UniProt O94925)
# Assay: qHTS for Inhibitors of Glutaminase (GLS): LOPAC Validation (AID 624146); note: nearly all actives have a fitted effect of over 60% in size
# Details: glutaminase enzyme activity inhibition; series mostly up to 46.1 µM
# Text: Glutaminase (GLS) catalyzes the hydrolysis of glutamine into glutamate and ammonia. It plays a critical role in glutaminolysis, which is an important energy source for proliferating cells. It was shown that c-Myc, an oncogenic transcription factor known to regulate microRNAs and to stimulate cell proliferation, increases glutamine metabolism by stimulating the expression of GLS via direct suppression of miR23a and miR23b.
# GLS is also thought to play a pathogenic role on HAD using a human HIV-1 infected macrophage system. […] GLS inhibition limits glutamate release and provides neuroprotection against HIV-1 infected macrophages.
# The overall goal of this project is to identify small molecule inhibitors of GLS through quantitative high throughput screening (qHTS) of the MLSMR. A validated potent and selective inhibitor can be used as a tool molecule to further study the pharmacology of its target as well as explore its potential therapeutic application in cancer and inflammatory neurological disorders, such as HIV1-associated dementia (HAD) and multiple sclerosis.
# NIH Chemical Genomics Center [NCGC]
# NIH Molecular Libraries Probe Centers Network [MLPCN]
# Assay Submitter (PI): Barbara S. Slusher, Johns Hopkins University
# Three 3 uL of hKGA is dispensed into black well 1536-well plates in 45 mM KH2PO4 (pH 8.2), 0.02% Tween-20. Then 23 nL of compounds are added through pin tool transfer. To this, 1 uL of 1mM L-Glutamine and 1 uL of a solution of L-Glutamateoxidase, HRP, Amplex red are added. Plate is centrifuged for 25 sec before an initial fluorescence read is obtained on the ViewLux, after 30 min of RT incubation, the final read is taken on the ViewLux.
# Potency is the fitted concentration of half-maximal effect.
# Glutaminase kidney isoform, mitochondrial (Homo sapiens), sequence (O94925 whole entry, looked up, canonical isoform): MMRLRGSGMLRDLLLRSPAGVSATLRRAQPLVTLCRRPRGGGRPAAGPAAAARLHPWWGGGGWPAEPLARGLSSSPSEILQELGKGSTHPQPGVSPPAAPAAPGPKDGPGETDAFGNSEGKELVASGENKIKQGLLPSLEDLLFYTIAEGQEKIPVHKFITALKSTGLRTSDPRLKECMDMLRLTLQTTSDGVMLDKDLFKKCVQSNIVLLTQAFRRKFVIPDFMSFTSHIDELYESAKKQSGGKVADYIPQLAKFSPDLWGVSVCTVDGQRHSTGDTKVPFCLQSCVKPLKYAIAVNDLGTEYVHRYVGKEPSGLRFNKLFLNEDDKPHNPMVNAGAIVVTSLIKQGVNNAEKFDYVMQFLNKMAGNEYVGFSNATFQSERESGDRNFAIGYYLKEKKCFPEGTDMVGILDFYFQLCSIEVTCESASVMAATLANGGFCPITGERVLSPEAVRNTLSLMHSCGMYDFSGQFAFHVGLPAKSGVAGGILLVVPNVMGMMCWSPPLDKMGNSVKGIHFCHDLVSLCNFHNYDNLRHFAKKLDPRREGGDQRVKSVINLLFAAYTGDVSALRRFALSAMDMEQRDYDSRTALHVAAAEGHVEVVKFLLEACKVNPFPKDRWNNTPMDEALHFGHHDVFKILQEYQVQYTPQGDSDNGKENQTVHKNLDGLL
row,Compound,Potency
1,CCN(CC)CCOC(=O)c1ccc(N)cc1,inactive
2,CC/C(=C(\c1ccccc1)c1ccc(OCCN(C)C)cc1)c1ccccc1,inactive
3,CC(C)NCC(O)COc1cccc2[nH]ccc12 (configuration not stated),inactive
4,O=C(O)CCc1nc(-c2ccccc2)c(-c2ccccc2)o1,inactive
5,C[N+](C)(C)CC(=O)O,inactive
6,COC(=O)[C@@H]1[C@H]2C[C@H]3c4[nH]c5ccccc5c4CCN3C[C@@H]2CC[C@@H]1O,inactive
7,CN(C)CCC(c1ccccc1)c1ccccn1 (configuration not stated),inactive
8,CC1=C(/C=C/C(C)=C/C=C/C(C)=C/C(=O)Nc2ccc(O)cc2)C(C)(C)CCC1,12.6 µM (active)
9,CC(=O)O[C@]1(C(C)=O)CC[C@H]2[C@@H]3C=C(Cl)C4=CC(=O)[C@@H]5C[C@@H]5[C@]4(C)[C@H]3CC[C@@]21C,inactive
10,O=C1NC(=O)C(c2ccccc2)(c2ccccc2)N1,inactive
11,CCn1cc(C(=O)O)c(=O)c2ccc(C)nc21,inactive
12,C[N+](C)(C)CCCCCC[N+](C)(C)C,inactive
13,CC(C)(C)c1ccc(C(O)CCCN2CCC(C(O)(c3ccccc3)c3ccccc3)CC2)cc1 (configuration not stated),inactive
14,CCN(CC)CCNC(=O)c1ccc(N)cc1,inactive
15,Cc1cccc(C)c1OCC(C)N (configuration not stated),inactive
16,CCCNC(=O)NS(=O)(=O)c1ccc(Cl)cc1,inactive

row,Compound,Potency
1,O=c1c(-c2ccc(O)cc2)coc2cc(O)ccc12,inactive
2,CCCCCN(C)CCC(O)(P(=O)(O)O)P(=O)(O)O,inactive
3,CC(C)OC(=O)C(C)(C)Oc1ccc(C(=O)c2ccc(Cl)cc2)cc1,inactive
4,Clc1ccc(C(c2ccc(Cl)cc2)n2cc[n+](CC(OCc3ccc(Cl)cc3Cl)c3ccc(Cl)cc3Cl)c2)cc1 (configuration not stated),inactive
5,O=c1cc(-c2ccc(O)cc2)oc2cc(O)cc(O)c12,inactive
6,CC(=O)c1ccc(S(=O)(=O)NC(=O)NC2CCCCC2)cc1,inactive
7,CC(=O)CCCCn1c(=O)c2c(ncn2C)n(C)c1=O,inactive
8,CC(=O)N[C@@H](CS)C(=O)O,inactive
9,CCCCC1C(=O)N(c2ccccc2)N(c2ccccc2)C1=O,inactive
10,COc1cccc(-c2cc(=O)c3ccccc3o2)c1N,inactive
11,COc1ccc(Cc2nccc3cc(OC)c(OC)cc23)cc1OC,inactive
12,COc1ccccc1N1CCN(CCCNc2cc(=O)n(C)c(=O)n2C)CC1,inactive
13,Clc1ccc(Cn2c(CN3CCCC3)nc3ccccc32)cc1,inactive
14,NCCS,inactive
15,O=C(NCCN1CCOCC1)c1ccc(Cl)cc1,inactive
16,CCN1CCC[C@H]1CNC(=O)c1cc(S(N)(=O)=O)ccc1OC,inactive
